High-throughput results from PubChem.
Sampled rows, rich in hits. Any-hit rate of the full collection: about 5.2%.
GRIN3A LBD mod – modulates the human NR3A ligand-binding domain. NR3A LBD differential scanning fluorimetry, Tm shift; 0% = protein alone, 100% = glycine-bound protein. Tm shift relative to glycine control, % at 25 µM. 2.5% of 340,000 active. AID 1259313;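 active = melting temperature shift of at least 10% of the positive control shift, at one fixed dose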
SKN-1 inh – inhibitors of C. elegans SKN-1. inhibition, % at 21.8 µM. C. elegans VP596 Pgst-4::GFP/RFP ratio, acrylamide-induced, 24 h. 0.49% of 360,000 active;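 active = interference check ratio from 0.5 to 1.5 plus GFP to RFP signal ratio inhibition reaching or exceeding a fixed threshold, cut at about 30% in these data, passing the limit was not always enough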
esBAF inh – blocks esBAF chromatin remodeling in mouse ES cells; Bmi1-luciferase knock-in reporter, 24 h; 100% = twice the neutral-well signal; reporter increase, % at 12.5 µM; 2% of 350,000 active; in the data active = activation above about 40%; inconclusive = no clear call, values can overlap the other calls;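 also: 0% = median of the plate's neutral control wells and 100% = double that signal; a rise in the Bmi1 reporter signal indicates esBAF inhibition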
NadD inh – NadD (S. aureus) enzyme inhibition; purified NadD enzyme, colorimetric absorbance read-out; inhibition, % at 20 µM; 0.78% of 360,000 active; AID 602399; in the data active = inhibition above about 26%
SMARCA2 act – SMARCA2 function activation, primary screen; MG213 cells, MMTV-luciferase reporter, dexamethasone, overnight; activation, % at 9.1 µM; 1% of 370,000 active; in the data active = activation above about 7.8%;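 also: 0% = vehicle wells and 100% = reference activator wells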
Vif inh – inhibitors of HIV Vif. HEK293T cells, Vif self-association by quenched fluorescence, imaging, 24 h. inhibition, % at 7.49 µM. AID 602346. 0.35% of 340,000 active; in the data active = inhibition above about 50%, passing the limit was not always enough; inconclusive = no clear call, values can overlap the other calls; inactive = below about 31%
* hit, by the source's call; u = inconclusive; x = not tested or not shown.

SMILES	GRIN3A LBD mod	SKN-1 inh	esBAF inh	NadD inh	SMARCA2 act	Vif inh
Cc1nc(NC(=O)c2cc3ccccc3o2)ccc1Br	0	19	69*	-1	0	6
O=C(Nc1cc(Cl)ccc1Cl)c1ccco1	1	-7	-4	-4	5	15
O=C(CCN1C(=O)/C(=C/c2cccs2)SC1=S)Nc1cccc(O)c1	11*	7	1	-1	0	-3
CC(=O)N=C1SC2CS(=O)(=O)CC2N1c1cccc(Cl)c1Cl (stereo not given)	0	40*	-3	0	0	1
O=C(COc1ccccc1/C=C1\SC(=S)NC1=O)Nc1ccc(F)cc1	14*	3	x	6	-1	-8
O=C(N/N=C/c1ccc[nH]1)c1sc2ccccc2c1Cl	3	16	55*	3	1	-9
CC1(C(=O)NS(=O)(=O)c2cccc(F)c2)CCN1C(=O)c1ccco1 (stereo not given)	x	-1	2	1	4	-5
Cc1ccc(C(=O)OCC(=O)c2ccccc2)cc1	19*	12	8	-3	4	-8
COc1cc2sc3cc(NCc4ccc5c(c4)OCO5)ccc3c(=O)c2cc1OC	-1	11	36	-6	3	-9
Cc1c([N+](=O)[O-])cc(C(=O)Nc2ccc3ncccc3c2)cc1[N+](=O)[O-]	2	-7	0	-1	1	2
CCOc1ccc2nc(N/C(N)=N/C(=S)Nc3cccc(OC)c3)nc(C)c2c1	14*	1	x	8	1	-12
O=C(c1ccc2c3n(nc2c1)-c1ccc(Cl)cc1CO3)N1CCOCC1	0	-1	73*	3	4	-11
COCCCNC(=O)/C=C/c1c(Cl)cccc1Cl	-2	4	x	-1	0	4
Nc1ccc2c(c1)C(=NO)c1cc([N+](=O)[O-])ccc1-2	28*	5	-7	3	-6	0
O=C(COc1ccc(F)cc1)c1c(O)cc(O)cc1O	3	-4	-14	-5	6	1
C=CCNC(=S)Nc1ccc2cn[nH]c2c1	1	5	x	20	-3	4
CCCCNC(=O)CSc1nc2ccc(N3CCOCC3)cc2c(=O)n1Cc1ccc(OC)cc1	2	4	64*	3	6	-15
COc1ccc(NC(=O)c2cccc3c2C(=O)c2ccc(-c4ccc(F)cc4OCc4ccccc4)cc2S3(=O)=O)cc1	-1	-6	-8	30*	2	-1
Cc1ccc(C(=O)Cc2cc3ccccc3oc2=O)c(C)c1	3	4	x	-9	2	-1
O=C(Nc1ccccc1Cl)Nc1cccnc1Cl	19*	11	x	-3	-2	-10
O=C(/C=C/c1ccc(Cl)c([N+](=O)[O-])c1)Nc1ccc(N2CCCC2)c(Cl)c1	17*	5	x	20	0	2
CC(C)Sc1nnc(-c2c[nH]c3ccccc23)n1C	1	-3	41*	4	3	-5
Nc1nonc1-n1nnc(C(=O)N/N=C/c2ccc(O)cc2)c1COc1ccc(F)cc1	4	4	-6	7	-1	-9
CCOc1ccc(-c2nnc(-c3ccccc3)o2)cc1	0	38*	-59	-11	6	3
COCC(=O)Nc1ccc2c(c1)C(=O)N(C)C[C@H](OC)[C@@H](C)CN(Cc1ccncc1)[C@@H](C)CO2	x	x	-5	x	x	x
SMILES	GRIN3A LBD mod	SKN-1 inh	esBAF inh	NadD inh	SMARCA2 act	Vif inh
COc1cccc(N2C(=O)/C(=C\c3cccs3)NC2=S)c1	2	16	43*	0	1	-2
C[C@H]1CN([C@@H](C)CO)C(=O)c2cc(NS(=O)(=O)c3cccs3)ccc2O[C@@H]1CN(C)Cc1ccc(Cl)c(Cl)c1	x	x	1	x	x	x
CC(/C=N/N1CCN(c2ccccn2)CC1)=C\c1ccccc1	3	67*	x	10	2	0
CCC(c1nnnn1Cc1ccc2c(c1)OCO2)N1CCN(c2ccc(F)cc2)CC1 (stereo not given)	-1	36*	x	-5	-3	1
COc1ccc(C=CC(=O)c2cc(O)ccc2O)cc1	32*	4	25	-1	2	35
CCN1C(=O)/C(=C/C=C2/Sc3ccccc3N2CCO)SC1=S	2	29	-8	15	0	-6
O=C(Nc1ccccn1)C1(c2ccccc2)CCCC1	-3	9	-1	-6	-3	-2
CCOc1ncccc1C(=O)NCc1ccccc1F	0	-2	x	-8	-1	0
CO[C@H](CN(C)C(=O)c1ccccc1F)[C@@H](C)CN([C@@H](C)CO)S(=O)(=O)c1ccc(F)cc1	x	x	1	x	x	x
O=C(O)c1cc(-c2cccc([N+](=O)[O-])c2)n[nH]1	1	-5	5	-5	0	1
CCCNC(=O)C[C@@H]1CC[C@@H]2[C@H](COc3ccc(NC(=O)c4cscn4)cc3C(=O)N2C)O1	x	x	-1	x	x	x
C[C@@H]1CN([C@@H](C)CO)C(=O)c2cc(C#CCN(C)C)cnc2O[C@@H]1CN(C)Cc1ccncc1	x	x	-2	x	x	x
CCOC(=O)C1=C(C)N=c2s/c(=C/c3ccc(OCC(=O)O)cc3)c(=O)n2C1c1ccc(OC)cc1OC (stereo not given)	-1	11	-3	14	2	-1
COc1ccccc1OCC(O)CO (stereo not given)	-2	19	-3	3	-4	0
On1onc2c3cc(-c4ccccc4)nc3ccc21	37*	15	-62	-11	-2	10
COc1ccc(S(=O)(=O)Nc2ccc3c(c2)C(=O)N([C@@H](C)CO)C[C@@H](C)[C@@H](CN(C)C(=O)Nc2ccc(F)cc2)OCCCC[C@@H](C)O3)cc1	x	x	12	x	x	x
Cc1ccc2nc(-c3cccc(Br)c3)c(Cc3ccccn3)n2c1	x	15	48*	0	-2	x
C[C@@H]1CN([C@H](C)CO)C(=O)c2cc(-c3ccc(C(=O)N(C)C)cc3)cnc2O[C@H]1CN(C)C(=O)CN(C)C	x	x	3	x	x	x
CCC(=O)N[C@@H]1CC[C@@H](CCNS(=O)(=O)c2ccc(Cl)cc2)O[C@H]1CO	x	x	3	x	x	x
CC(/C=N/N1CCN(c2ccccc2)CC1)=C\c1ccco1	10	-4	2	5	5	-9
COc1ccc(CNC(=O)C[C@H]2C=C[C@H](NC(=O)CN(C)C)[C@@H](CO)O2)cc1	x	x	0	x	x	x
O=C(Nc1ccc(Nc2ccccc2)cc1)c1ccc(F)cc1	15*	14	24	-4	2	-1
O=C1c2ccccc2C(=O)N1CCN1CCCCC1	-1	2	x	-4	0	-2
COc1cccc(NC(=O)c2ccc3c(c2)N(C)CCS3)c1	-1	-9	51*	-6	4	-6
CCCN(CCC)S(=O)(=O)c1ccc(C(=O)Nc2nc(-c3ccccc3)c(C(=O)OCC)s2)cc1	20*	5	x	11	1	x
